The list is not random: actives were taken first. Their share in the collection is about 9.6%.
Cav3 T inh: human Cav3.2 channel inhibition, primary screen | B-score at 10 µM | 100,000 tested, 4% active | Cav3.2-expressing cells, Fluo-4 calcium fluorescence FDSS; active compounds read low | O95180;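 active = single-dose well whose peak fluorescence ratio is a statistical outlier from its plate by either plate-standardised score or position-corrected B-score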
PLAP activator: activates human placental alkaline phosphatase; P05187; purified PLAP enzyme, luminescent substrate read-out; active compounds read high; activation fold at 20 µM; 96,000 tested, 1.2% active; in the data active = activation fold above about 2
PostGolgi ctrl: yeast control strain growth, post-Golgi counter-screen. efflux-deficient yeast background strain, growth absorbance A615, 16 h. inhibition, % at 10 µM. 98,000 tested, 5% active. AID 738
hDAT+cocaine: changed human dopamine transporter uptake under cocaine IC80; Q01959; LLC-PK1 hDAT cells, [14C]-dopamine uptake with cocaine IC80; actives deviate in either direction; B-score at 10 µM; 110,000 tested, 1.3% active; AID 449768;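 active = Z score or B-score, a plate-position-corrected score, falls beyond the plate's 99.7% confidence bounds, in either direction; inactive = both scores lie inside the 99.7% bounds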;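 also: scored against the spread of the other compound wells on the same plate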
PostGolgi yeast: growth inhibition of a yeast mutant, post-Golgi transport screen; post-Golgi transport phenotypic cell assay; 98,000 tested, 0.9% active; inhibition, % at 10 µM;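 also: yeast cells grown in 1536-well plates; yeast grown about 18 h at 30C before absorbance read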
* marks the source's active call; other numbers are inactive results; / = no result shown. Rule as the data show it, unless noted: active = inhibition above about 30%; inactive = the rest.

SMILES	Cav3 T inh	PLAP activator	PostGolgi ctrl	hDAT+cocaine	PostGolgi yeast
CCOc1cc(N2CCOCC2)c(OCC)cc1NC(=O)CN1CCc2ccccc2C1	-1.2	1.4	39*	-0.01	9
COC(=O)c1ccc(NC(=O)c2ccccc2SC)cc1	-0.26	0.7	7	3.3*	1
O=C(COc1ccccc1Cl)NCc1ccncc1	0.88	0.9	3	/	-2
CCOC(=O)N1CCC(NC(=O)C2CCN(S(=O)(=O)N3CCCC3)CC2)CC1	-0.41	1.1	4	-0.18	-9
COc1ccc(C(=O)CSc2nnc(CNC(=O)c3ccc(OC)cc3)n2C)cc1	-0.99	0.8	-8	-1.8	-2
O=C(CN1CCC(Cc2ccccc2)CC1)Nc1ccc2c(c1)OCCO2	-4.1*	1.5	-8	0.016	7
CCOC(=O)c1ccc(NC(=O)COc2ccc(S(=O)(=O)NC(C)CC)cc2)cc1 (stereo not given)	0.64	1	-3	-0.27	-23
COc1ccc(Cn2nnnc2C(c2ccccc2)N2CCN(C3CCCC3)CC2)cc1 (stereo not given)	0.67	2*	2	0.04	-6
O=C(CNC(=O)c1ccc(Oc2ccccc2)cc1)OC1CCCCC1=O (stereo not given)	-0.79	1	-7	0.35	11
O=C1N[C@@H](Cc2ccccc2)C(=O)N2[C@@H]1C[C@]1(Br)c3ccccc3N(S(=O)(=O)c3ccccc3)[C@H]21	-2.4	/	/	-0.38	/
CCC(Oc1ccccc1)C(=O)Nc1cc(C)on1 (stereo not given)	-0.84	1	6	-0.51	0
C[C@H]1[C@@H](OC(=O)CCC(=O)O)O[C@@H]2OC3(C)CC[C@H]4[C@H](C)CC[C@@H]1[C@@]24OO3	0.99	/	/	0.58	/
CCOC(=O)C1CN(S(=O)(=O)c2ccc(C)cc2)C1	-0.55	0.9	-10	-0.72	-2
COc1cccc(-c2nc(N3CC(C)CC(C)C3)c3ccccc3n2)c1O (stereo not given)	-0.22	0.9	75*	-0.22	1
CCOc1ccc(-c2[nH]ncc2-c2ccc(OC)c(OC)c2)c(O)c1	-1.1	2.7*	12	0.88	-2
CCN(CC)S(=O)(=O)c1csc(C(=O)NC2CCCCC2)c1	0.33	1	19	-0.61	-6
COC(=O)c1cccc(C23CC4(C2)[C@H](CN(Cc2cccnc2)[C@@H]4c2ccccc2)C3c2ccc(C(F)(F)F)cc2)c1 (stereo not given in full)	-0.72	/	/	-0.76	/
COc1ccc(OC)c(Nc2cc(C)nc3nc(C)nn23)c1	-0.55	2*	0	-0.039	-4
CC(C)c1ccc(NC(=S)NCc2cccs2)cc1	-6.3*	0.5	-1	1.9	-4
CCc1sc(N(C(=O)Cc2ccccc2)c2ccccc2)nc1-c1ccccc1	0.0067	0.9	5	0.83	-2
O=c1oc2ccccc2c(O)c1C=NCc1ccccn1	-0.58	2.1*	2	-1.2	2
COc1cccc(-c2nc(N3CCC(C)CC3)c3ccccc3n2)c1O	-0.25	1	72*	0.37	0
CCn1c(N2CCC(Cc3ccccc3)CC2)nc2c1c(=O)[nH]c(=O)n2C	/	1.3	37*	-0.02	2
CN(C)S(=O)(=O)c1cccc(C(=O)Nc2cc(Cl)cc(Cl)c2)c1	-0.68	1.6	15	-0.063	-2
Fc1ccc(-n2cnnn2)c(F)c1	0.31	0.9	3	0.55	6
SMILES	Cav3 T inh	PLAP activator	PostGolgi ctrl	hDAT+cocaine	PostGolgi yeast
COCCCN1C(=O)c2ccc(C(=O)Nc3ccc(OC)cc3)cc2C1=O	0.57	1	0	-0.45	0
S=C(c1ccc(Br)cc1)N1CCN(Cc2ccccc2)CC1	-1.1	1.1	33*	-0.57	-3
COc1ccc(/C=C/c2ccncc2)c2ccccc12	-1.8	1.2	43*	0.37	-1
Cc1ccc(NC(=O)N/C=C/c2ccc(Cl)cc2)cc1	/	1.2	31*	/	-7
CC1CCCN(S(=O)(=O)c2ccc(C(=O)Nc3nnc(-c4ccccc4Cl)o3)cc2)C1 (stereo not given)	-7.3*	1.4	15	-0.51	6
COc1ccc(-c2nn(C)c3sc(C(=O)N4CCOCC4)cc23)cc1OC	0.44	1	3	-0.61	3
COc1ccc(NC(=O)/C(Cl)=C(/Cl)S(=O)Cc2ccccc2)cn1 (stereo not given)	0.77	0.8	80*	0.65	107*
Cn1c(CNc2cccc(Cl)c2)nnc1SCC(=O)OC1CCCCC1	-8.5*	1.5	19	-0.45	2
COc1ccccc1NC(=O)c1sc2ncn(Cc3ccccc3C)c(=O)c2c1C	-0.02	1	2	0.46	9
